What was measured:
Assay in all cases: PBM binding z-score (relative to random genomic background probes); higher = stronger binding; sequences stand for … in GC…GCGATTGACAGCGTAGAATGAAGG
[1] = test system: FXR:RXRa (NR concentration 270 nM, RXRa partner concentration 90 nM)
Procedure, shortened: (§1)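 For binding z-scores, the reference was random background probes on custom Agilent 4×180K protein-binding microarrays. These arrays were incubated 1 h with ligand-free nuclear receptor dimers in PBS pH 7.4, 2% milk, 0.02% Triton X-100, 1 mM DTT, 0.2 mg/mL BSA and 0.4 mg/ml salmon testes DNA. Fluorescence was scanned after antibody detection of each partner (one per run) and regression-normalized.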

[2] = test system: LXRa:RXRa (NR concentration 270 nM, RXRa partner concentration 90 nM)
Procedure, shortened: as §1

[3] = test system: LXRa homodimer (NR concentration 270 nM)
Procedure, shortened: as §1

[4] = test system: LXRb:RXRa (NR concentration 270 nM, RXRa partner concentration 90 nM)
Procedure, shortened: as §1

[5] = test system: LXRb homodimer (NR concentration 270 nM)
Procedure, shortened: as §1

[6] = test system: PPARa:RXRa (NR concentration 270 nM, RXRa partner concentration 90 nM)
Procedure, shortened: as §1

[7] = test system: PPARg:RXRa (NR concentration 180 nM, RXRa partner concentration 90 nM)
Procedure, shortened: as §1

[8] = test system: PPARg:RXRa 270nM:90nM, anti-RXR (NR concentration 270 nM, RXRa partner concentration 90 nM)
Procedure, shortened: as §1

[9] = test system: PPARg:RXRa 30nM:10nM, anti-RXR (NR concentration 30 nM, RXRa partner concentration 10 nM)
Procedure, shortened: as §1

[10] = test system: PPARg:RXRa 90nM:30nM, anti-RXR (NR concentration 90 nM, RXRa partner concentration 30 nM)
Procedure, shortened: as §1

| Sequence | PBM binding z-score [1] | PBM binding z-score [2] | PBM binding z-score [3] | PBM binding z-score [4] | PBM binding z-score [5] | PBM binding z-score [6] | PBM binding z-score [7] | PBM binding z-score [8] | PBM binding z-score [9] | PBM binding z-score [10] |
| --- | --- | --- | --- | --- | --- | --- | --- | --- | --- | --- |
| CCTGCTAGGTCAATAGTCAGCTAAAGCAGCTCGC | 2.43 | 1.66 | -0.401 | 0.931 | 0.148 | 2.28 | 2.33 | 2.95 | 0.219 | 1.9 |
| TCATATAGGTAAAGGTGAAACTCGAACGATATGA | 0.837 | 1.52 | -0.0632 | 1.7 | -0.204 | 3.58 | 4.46 | 4.88 | 4.59 | 5.12 |
| ATCTCTAGGTAACCCAGTTCAGTGAATGCCGAAC | 0.242 | 0.741 | 0.606 | 0.843 | 0.72 | 1.72 | 1.52 | 1.69 | 0.311 | 1.12 |
| GCGACTGGGGCATCAGCAGGTTAACATAACTTAA | -0.169 | -0.338 | -0.456 | 1.01 | -0.643 | 1.27 | 1.18 | 1.16 | 0.116 | 0.609 |
| TCTTGTGGATCAATAGAGGTTAAGAAAGTGCGCT | 0.938 | 3.27 | 0.355 | 1.91 | 0.376 | 1.63 | -0.178 | 1.51 | 2.31 | 1.64 |
| TGAATGAGGTTATAAGATGAGGGAACGTTGCAAA | 1.51 | 1.28 | -0.0389 | 1.09 | 0.338 | 2.36 | 1.1 | 1.61 | 1.03 | 1.43 |
| TCTTGTAGATCAAGAGAGGTTAAGAAAGTGCGCT | 0.516 | 3.28 | 0.0219 | 1.46 | -0.672 | 1.44 | -0.217 | 1.2 | 2.19 | 1.72 |
| GCTAGCAGGCCATTTTGGTCACTCAATGACGGGC | -0.64 | -0.754 | -1.03 | -0.967 | -0.971 | -0.67 | 0.24 | -0.925 | -0.857 | -0.861 |
| CCTTACGGGTCACTCCGGGTTATAGCATCGGAGT | 5.38 | 6.79 | 0.448 | 4.31 | 0.169 | 4.62 | 3.58 | 4.18 | 1.34 | 3.26 |
| CGAACTAGGTCAGAACAGGACAGTGTAGGATGAT | 1.59 | 0.807 | -0.126 | 0.58 | -0.539 | 3.33 | 5.09 | 4.48 | 1.85 | 3.29 |
| GGAACGAGGGCGTTCGAGTTGATAGCATGGCGAT | -0.0904 | -0.232 | -0.938 | -0.656 | -0.964 | -0.0431 | 0.127 | -0.547 | -0.579 | -0.797 |
| CGAACTAGGTCATTGAAAGGACAGTGAATAGTAA | 3.97 | 2.81 | 0.177 | 1.84 | 0.134 | 4.42 | 7.82 | 6.43 | 4.13 | 5.83 |
| TCTTATAGATCAACAGGAGGTTAAGAAAGATCGA | 0.826 | 1.6 | 0.457 | 1.36 | 0.165 | 1.6 | 0.533 | 2.08 | 3.48 | 2.93 |
| TCGAGTAGGTTACCAATGGGGCAGTCAGCTTTCT | 0.254 | 0.465 | -0.934 | 0.266 | -0.413 | 1.05 | 0.211 | 1.04 | 1.06 | 0.984 |
| GCGTACGGGTCAAAGGTTATAGCATGAATAGAAT | 7.58 | 5.75 | 0.516 | 5.7 | -0.18 | 6.8 | 10.5 | 8.74 | 8.99 | 9.27 |
| TTACCAGGGTGAAGGTCGTTGATCCCTCTGTAGA | 1.98 | 1.73 | -0.022 | 1.44 | -0.184 | 3.62 | 6.75 | 6.39 | 4.84 | 6.33 |
| TCTTGTAGCTCAGCAGGTTAAGAAAGCTGGCCAA | -0.369 | -0.138 | -0.851 | -0.1 | -0.79 | 0.495 | -0.935 | 0.729 | 1.58 | 1.27 |
| CTCGAAAGGTCGTGCTCAGGTGAGTTTACCAAAC | 5.01 | 4.08 | 0.0619 | 3.31 | 0.366 | 4.6 | 1.98 | 3.86 | 1.67 | 2.65 |
| CAAACTAGGTCCAGAGGTCAAAGTCCGCTTCCCG | 4.77 | 5.55 | 5.71 | 5.03 | 1.62 | 5.29 | 5.18 | 6.22 | 4.37 | 6.29 |
| CCGACTGGGGCATAAGGCTACCATAAGCCAGCCC | -0.264 | -0.169 | -0.35 | -0.67 | -1.17 | 0.356 | 1.55 | 2.13 | 0.339 | 1.84 |
| TAGCCTAGGTCATGCGGGCCAGTACAGTGTCGGC | 4.21 | 2.99 | 0.179 | 1.48 | -0.174 | 3.65 | 2.42 | 2.56 | 0.126 | 1.61 |
| TCGAGTAGGTTAGTCGGGGCATACAGCCAACATA | 0.288 | 0.232 | -0.353 | 0.458 | -0.174 | 0.913 | 0.365 | 0.998 | 1.25 | 1.07 |
| AGAATGAGGTTATACGTAGATCACGGAAGAAAGT | 2.18 | 2.11 | 0.266 | 1.61 | -0.128 | 3.03 | 1.91 | 2.03 | 0.729 | 1.42 |
| TAACCTAGGTCATGCGGGCCAGTATAGTGTCGGC | 4.19 | 4.46 | 1.83 | 2.55 | -0.0591 | 4.09 | 4.16 | 3.58 | 1.11 | 2.56 |
